# Test results: PubChem BioAssay AID1159580 (chemical genetic matrix, 2015)
# The campaign covered roughly 5,500 compounds. About 2,000 (36%) were called active. Not shown: some 18% with an inconclusive outcome. Some of the results follow. Values without a mark were called inactive. Cut-off read from the data, not from the text of the source: active = normalized growth mostly below about 0.91 (no sharp cut-off); inconclusive = no clear call, values can overlap the other calls; inactive = mostly above about 0.92.
# Test: chemical genetic growth profiling, strain panel (AID 1159580);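 note: tested at 20 µM; growth read once vehicle control cultures reached saturation at 30 °C; 1 = growth at the plate median or of vehicle wells; lower values mean less growth of the strain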
# Settings: growth OD
smiles,measurement,setting,value
Cc1cc2cc3c(C)cc(=O)oc3c(C)c2o1,normalized growth,"S. cerevisiae deletion strains, locus YKL009W, strain mrt4, hits give low values",0.894
same,normalized growth,"S. cerevisiae deletion strains, locus YKL068W, hits give low values",1.01
same,normalized growth,"S. cerevisiae deletion strains, locus YKL085W, strain MDH1 (second series), hits give low values",0.992
same,normalized growth,"S. cerevisiae deletion strains, locus YKL085W, strain MDH1, hits give low values",0.992
same,normalized growth,"S. cerevisiae deletion strains, locus YKL160W, strain elf1, hits give low values",0.951
same,normalized growth,"S. cerevisiae deletion strains, locus YKL190W, strain CNB1, hits give low values",0.981
same,normalized growth,"S. cerevisiae deletion strains, locus YKR001C, strain vps1, hits give low values",0.916
same,normalized growth,"S. cerevisiae deletion strains, locus YKR026C, strain gcn3, hits give low values",0.987
same,normalized growth,"S. cerevisiae deletion strains, locus YKR091W, strain srl3, hits give low values",1.01
same,normalized growth,"S. cerevisiae deletion strains, locus YLL001W, strain dnm1, hits give low values",0.993
same,normalized growth,"S. cerevisiae deletion strains, locus YLL026W, hits give low values",0.981
same,normalized growth,"S. cerevisiae deletion strains, locus YLL041C, strain sdh2, hits give low values",1.01
same,normalized growth,"S. cerevisiae deletion strains, locus YLR027C, strain aat2, hits give low values",1
same,normalized growth,"S. cerevisiae deletion strains, locus YLR039C, strain RIC1, hits give low values",0.927
same,normalized growth,"S. cerevisiae deletion strains, locus YLR058C, strain SHM2, hits give low values",0.971
same,normalized growth,"S. cerevisiae deletion strains, locus YLR102C, strain apc9, hits give low values",0.994
same,normalized growth,"S. cerevisiae deletion strains, locus YLR113W, strain HOG1, hits give low values",1.02
same,normalized growth,"S. cerevisiae deletion strains, locus YLR221C, strain rsa3, hits give low values",0.947
same,normalized growth,"S. cerevisiae deletion strains, locus YLR258W, strain gsy2, hits give low values",0.956
same,normalized growth,"S. cerevisiae deletion strains, locus YLR262C, strain YPT6 (second series), hits give low values",0.994
same,normalized growth,"S. cerevisiae deletion strains, locus YLR262C, strain YPT6, hits give low values",0.912
same,normalized growth,"S. cerevisiae deletion strains, locus YLR268W, strain sec22, hits give low values",0.898
same,normalized growth,"S. cerevisiae deletion strains, locus YLR320W, strain mms22, hits give low values",0.909
same,normalized growth,"S. cerevisiae deletion strains, locus YLR330W, strain CHS5, hits give low values",0.984
same,normalized growth,"S. cerevisiae deletion strains, locus YLR342W, strain FKS1 (second series), hits give low values",0.915
same,normalized growth,"S. cerevisiae deletion strains, locus YLR342W, strain FKS1, hits give low values",0.994
same,normalized growth,"S. cerevisiae deletion strains, locus YLR357W, strain rsc2, hits give low values",1.1
same,normalized growth,"S. cerevisiae deletion strains, locus YLR370C, strain arc18, hits give low values",0.986
same,normalized growth,"S. cerevisiae deletion strains, locus YLR371W, strain rom2, hits give low values",0.99
same,normalized growth,"S. cerevisiae deletion strains, locus YLR384C, strain iki3, hits give low values",1
same,normalized growth,"S. cerevisiae deletion strains, locus YLR418C, strain cdc73, hits give low values",0.83 (active)
same,normalized growth,"S. cerevisiae deletion strains, locus YML016C, strain PPZ1, hits give low values",0.951
same,normalized growth,"S. cerevisiae deletion strains, locus YML032C, strain rad52, hits give low values",0.8 (active)
same,normalized growth,"S. cerevisiae deletion strains, locus YML120C, strain ndi1, hits give low values",0.996
same,normalized growth,"S. cerevisiae deletion strains, locus YML124C, strain tub3, hits give low values",0.986
same,normalized growth,"S. cerevisiae deletion strains, locus YMR058W, strain fet3, hits give low values",0.945
same,normalized growth,"S. cerevisiae deletion strains, locus YMR078C, strain ctf18, hits give low values",0.974
same,normalized growth,"S. cerevisiae deletion strains, locus YMR125W, strain sto1, hits give low values",1.11 [resistant] (active)
same,normalized growth,"S. cerevisiae deletion strains, locus YMR129W, hits give low values",1.02
same,normalized growth,"S. cerevisiae deletion strains, locus YMR205C, strain PFK2, hits give low values",1.03
same,normalized growth,"S. cerevisiae deletion strains, locus YMR223W, strain ubp8, hits give low values",0.936
same,normalized growth,"S. cerevisiae deletion strains, locus YMR231W, strain pep5, hits give low values",1
same,normalized growth,"S. cerevisiae deletion strains, locus YMR263W, strain SAP30, hits give low values",0.908
same,normalized growth,"S. cerevisiae deletion strains, locus YMR307W, strain GAS1, hits give low values",0.887
same,normalized growth,"S. cerevisiae deletion strains, locus YNL067W, strain RPL9B, hits give low values",0.897
same,normalized growth,"S. cerevisiae deletion strains, locus YNL071W, strain lat1, hits give low values",0.931
same,normalized growth,"S. cerevisiae deletion strains, locus YNL128W, strain TEP1, hits give low values",0.975
same,normalized growth,"S. cerevisiae deletion strains, locus YNL153C, strain GIM3, hits give low values",0.918
same,normalized growth,"S. cerevisiae deletion strains, locus YNL183C, strain NPR1, hits give low values",0.924
same,normalized growth,"S. cerevisiae deletion strains, locus YNL209W, strain ssb2, hits give low values",0.981
same,normalized growth,"S. cerevisiae deletion strains, locus YNL233W, strain BNI4, hits give low values",0.885
same,normalized growth,"S. cerevisiae deletion strains, locus YNL248C, strain rpa49, hits give low values",0.861 (active)
same,normalized growth,"S. cerevisiae deletion strains, locus YNL250W, strain rad50, hits give low values",0.963
same,normalized growth,"S. cerevisiae deletion strains, locus YNL271C, strain bni1, hits give low values",0.964
same,normalized growth,"S. cerevisiae deletion strains, locus YNL298W, strain CLA4, hits give low values",0.941
same,normalized growth,"S. cerevisiae deletion strains, locus YNL307C, strain MCK1, hits give low values",0.905 (active)
same,normalized growth,"S. cerevisiae deletion strains, locus YNL322C, strain KRE1 (second series), hits give low values",1
same,normalized growth,"S. cerevisiae deletion strains, locus YNL322C, strain KRE1, hits give low values",0.993
same,normalized growth,"S. cerevisiae deletion strains, locus YNR049C, strain mso1, hits give low values",1.01
same,normalized growth,"S. cerevisiae deletion strains, locus YNR052C, strain pop2, hits give low values",0.98
same,normalized growth,"S. cerevisiae deletion strains, locus YOL006C, strain TOP1, hits give low values",0.585
same,normalized growth,"S. cerevisiae deletion strains, locus YOL012C, strain htz1",0.819
same,normalized growth,"S. cerevisiae deletion strains, locus YOL147C, strain pex11, hits give low values",0.986
same,normalized growth,"S. cerevisiae deletion strains, locus YOR001W, strain rrp6, hits give low values",0.972
same,normalized growth,"S. cerevisiae deletion strains, locus YOR061W, strain CKA2, hits give low values",0.97
same,normalized growth,"S. cerevisiae deletion strains, locus YOR069W, strain VPS5, hits give low values",0.974
same,normalized growth,"S. cerevisiae deletion strains, locus YOR070C, strain gyp1, hits give low values",0.979
same,normalized growth,"S. cerevisiae deletion strains, locus YOR080W, strain dia2, hits give low values",1
same,normalized growth,"S. cerevisiae deletion strains, locus YOR083W, strain WHI5, hits give low values",0.941
same,normalized growth,"S. cerevisiae deletion strains, locus YOR106W, strain vam3, hits give low values",0.98
same,normalized growth,"S. cerevisiae deletion strains, locus YOR136W, strain idh2, hits give low values",0.969
same,normalized growth,"S. cerevisiae deletion strains, locus YOR144C, strain elg1, hits give low values",0.979
same,normalized growth,"S. cerevisiae deletion strains, locus YOR184W, strain ser1, hits give low values",0.875
same,normalized growth,"S. cerevisiae deletion strains, locus YOR231W, strain MKK1, hits give low values",0.926
same,normalized growth,"S. cerevisiae deletion strains, locus YOR265W, strain rbl2, hits give low values",0.995
same,normalized growth,"S. cerevisiae deletion strains, locus YOR270C, strain vph1, hits give low values",0.872
same,normalized growth,"S. cerevisiae deletion strains, locus YOR290C, strain snf2, hits give low values",0.949
same,normalized growth,"S. cerevisiae deletion strains, locus YOR316C, strain cot1, hits give low values",0.989
same,normalized growth,"S. cerevisiae deletion strains, locus YPL051W, strain arl3, hits give low values",0.982
same,normalized growth,"S. cerevisiae deletion strains, locus YPL055C, strain LGE1, hits give low values",0.88
same,normalized growth,"S. cerevisiae deletion strains, locus YPL078C, strain atp4, hits give low values",0.976
same,normalized growth,"S. cerevisiae deletion strains, locus YPL106C, strain sse1, hits give low values",0.92
same,normalized growth,"S. cerevisiae deletion strains, locus YPL240C, strain hsp82, hits give low values",0.994
same,normalized growth,"S. cerevisiae deletion strains, locus YPL241C, strain CIN2, hits give low values",0.985
same,normalized growth,"S. cerevisiae deletion strains, locus YPL256C, strain CLN2, hits give low values",0.993
same,normalized growth,"S. cerevisiae deletion strains, locus YPR119W, strain clb2, hits give low values",0.987
same,normalized growth,"S. cerevisiae deletion strains, locus YPR141C, strain kar3, hits give low values",0.996
same,normalized growth,"S. cerevisiae deletion strains, locus YPR163C, strain tif3, hits give low values",0.969
same,normalized growth,"S. cerevisiae deletion strains, locus YPR167C, strain met16, hits give low values",0.983
same,normalized growth,"S. cerevisiae deletion strains, strain wtn01, hits give low values",0.931
same,normalized growth,"S. cerevisiae strains, strain wild type, hits give low values",0.964
